Data on 14 molecules can be found in PubChem BioAssay (NCI).

Some test systems named below: T-47D breast; BT-549 breast; MDA-MB-435 melanoma; SW-620 colon; MCF7 breast; HCT-116 colon; HCC-2998 colon; KM12 colon.
Test in all cases: NCI-60 one-dose screen, 48 h (100 = growth as untreated, 0 = no growth, -100 = all killed)
Settings in all cases: 10 µM

The panel holds about 83,000 compounds, 20% with a hit somewhere; the sample as a whole holds those more often.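 In brief: 96-well plates, 48 h treatment, single concentration, percent growth endpoint.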 Unmarked numbers belong to inactive results. Activity calls are given as the source filed them. Rule for the calls: active = growth percent below 10; inactive = the rest.

Take `NS(=O)(=O)c1ccc(Br)cc1`: the growth in the assay with T-47D breast was 84.7%; in the assay with BT-549 breast, 87.6%; with MDA-MB-435 melanoma, 105%; in the assay on SW-620 colon, 112%; with MCF7 breast, 94%; in the assay with HCT-116 colon, 81.4%. Moreover, the figures for the growth with HCC-2998 colon and with KM12 colon were 108% and 99.5%, respectively.

Turning to `CC(=O)Oc1cc(OC(C)=O)c2ccccc2c1OC(C)=O`, the growth with T-47D breast is 61.4%; in the assay with BT-549 breast, 92.4%; with MDA-MB-435 melanoma, -57.4% (active); in the assay with SW-620 colon it was 91.9%; in the assay on MCF7 breast it was 56.8%; with HCT-116 colon it was 80.1%. For the same molecule, the growth is 110% in the assay with HCC-2998 colon and 90.6% in the assay on KM12 colon.

Take `Cc1c[nH]c(=O)n(Cc2nnc(CCC(=O)c3nc4ccccc4[nH]3)o2)c1=O`: the growth in the assay on T-47D breast is 34.3%; in the assay on BT-549 breast, 18.9%; in the assay on MDA-MB-435 melanoma, -45.8% (active); in the assay with SW-620 colon, 28.9%; in the assay with MCF7 breast, 9.44% (active); in the assay with HCT-116 colon, 6.25% (active). In addition, the growth is -27.9% (active) in the assay on HCC-2998 colon and 4.98% (active) in the assay with KM12 colon.

As for `OC(CNc1ccnc2cc(Cl)ccc12)CNC1CCCCC1` (configuration not stated), the growth is 65.6% in the assay on T-47D breast; 70% with BT-549 breast; 52.5% with MDA-MB-435 melanoma; 92.9% in the assay with SW-620 colon; 75.7% in the assay with MCF7 breast; 68.9% in the assay on HCT-116 colon. For the same molecule, the growth in the assay on HCC-2998 colon was 64.3%; in the assay with KM12 colon, 83.5%.

`CCC(c1ccc(OC)cc1)C(CC)c1ccc(O)c(CN2CCN(C)CC2)c1` (configuration not stated): the growth in the assay with T-47D breast is 39.1%; in the assay with BT-549 breast, 76.9%; in the assay with MDA-MB-435 melanoma, 33.5%; in the assay on SW-620 colon it was 16.6%; with MCF7 breast, 50.9%; in the assay on HCT-116 colon it was 29.1%. Further, the figures for the growth in the assay on HCC-2998 colon and with KM12 colon were -1.52% (active) and 53.9%, respectively.

As to `CCOC(=O)N/N=C/c1ccc(OC)c(OC)c1`, the growth was 105% with T-47D breast; 106% with BT-549 breast; 106% in the assay with MDA-MB-435 melanoma; 109% with SW-620 colon; 98.7% in the assay with MCF7 breast; 102% in the assay on HCT-116 colon. Also, the values for the growth with HCC-2998 colon and in the assay on KM12 colon were 114% and 117%, respectively.

In the case of `CCOC(=O)c1sc2ncnc(Nc3ccc4c(cnn4C(=O)Nc4ccccc4)c3)c2c1C`, the growth with T-47D breast was 51.5%; in the assay on BT-549 breast, 48.9%; with MDA-MB-435 melanoma it was 54.2%; in the assay on SW-620 colon, 50%; in the assay on MCF7 breast, 55.8%; in the assay with HCT-116 colon, 34.4%. Also, the figures for the growth in the assay with HCC-2998 colon and with KM12 colon were 98.4% and 65.5%, respectively.

With `OC(CCN1CCCC1)(c1ccccc1)C1CCCCC1` (configuration not stated), the growth in the assay with T-47D breast is 102%; with BT-549 breast, 106%; with MDA-MB-435 melanoma, 101%; in the assay with SW-620 colon it was 105%; in the assay on MCF7 breast it was 101%; with HCT-116 colon it was 104%. Further, the growth with HCC-2998 colon is 105%; in the assay with KM12 colon, 101%.

Regarding `Cc1noc(C)c1CSc1ccccc1C(=O)N1CCN(c2cccc(C(F)(F)F)c2)CC1`, the growth with T-47D breast is 49.2%; in the assay on BT-549 breast it was 61%; in the assay on MDA-MB-435 melanoma it was 82.6%; in the assay on SW-620 colon, 86.5%; with MCF7 breast, 79.4%; in the assay on HCT-116 colon, 55.3%. Also, the growth in the assay on HCC-2998 colon is 93.6%; with KM12 colon it was 79.2%.

As for `COc1cc(-c2ccc[nH]2)[nH]c1/C=C1\N=C(C)C(C(=O)NC(C)C)=C1C`, the growth is 34% with T-47D breast; 43.8% in the assay on BT-549 breast; 14.9% with MDA-MB-435 melanoma; 7.72% (active) with SW-620 colon; 7.83% (active) in the assay on MCF7 breast; 4.6% (active) with HCT-116 colon. For the same molecule, the growth was 21.2% in the assay with HCC-2998 colon and 19.3% with KM12 colon.

Regarding `OCCn1cccn1`, the growth with T-47D breast was 102%; in the assay with BT-549 breast, 110%; with MDA-MB-435 melanoma, 102%; with SW-620 colon it was 101%; in the assay on MCF7 breast, 116%; in the assay on HCT-116 colon it was 110%. Also, the growth is 97.1% in the assay with HCC-2998 colon and 102% in the assay on KM12 colon.

On to `O=C(O)c1cn(C2CC2)c2cc(N3CCN(C(=O)c4cc(-c5ccc(Cl)cc5)nc5ccccc45)CC3)c(F)cc2c1=O`, for which the growth with T-47D breast was 86.7%; with BT-549 breast it was 83.5%; in the assay with MDA-MB-435 melanoma it was 95.6%; in the assay on SW-620 colon, 97.5%; in the assay on MCF7 breast, 89.7%; with HCT-116 colon, 84.3%. The growth is 99.2% with HCC-2998 colon and 102% in the assay with KM12 colon.

As to `O=C(CCc1nnc2sc(-c3cc(O)c(O)c(O)c3)nn12)c1nc2ccccc2[nH]1`, the growth is 83.9% in the assay with T-47D breast; 107% in the assay with BT-549 breast; 98.9% with MDA-MB-435 melanoma; 116% in the assay on SW-620 colon; 85.8% in the assay with MCF7 breast; 85.7% in the assay with HCT-116 colon. The growth is 111% in the assay with HCC-2998 colon and 105% in the assay with KM12 colon.

`Cn1c2ccccc2c2c3[nH][nH]c(=O)c3c3c4ccccc4[nH]c3c21`: the growth is 42.9% in the assay with T-47D breast; 20.5% with BT-549 breast; 23.6% with MDA-MB-435 melanoma; 20.7% in the assay on SW-620 colon; 5.82% (active) with MCF7 breast; -52.8% (active) with HCT-116 colon. For the same molecule, the growth with HCC-2998 colon is 26.5%; in the assay with KM12 colon, 10.7%.
